Unmarked numbers belong to inactive results.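 Rule for the calls: active = calcium activation more than 3 SD above the typical response in the agonist read; inactive = the rest.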
What follows are molecules tested against Thyrotropin-releasing hormone receptor (Homo sapiens) (UniProt P34981) (assay: qHTS for Small Molecule Agonists and Allosteric Enhancers of Human TRH Receptor: Validation Screen for Agonists (AID 493127;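 note: intracellular calcium rise by fluo-8 fluorescence before TRH EC20 addition; 0% is about no effect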)). Conditions: TRH receptor agonist cell assay; at 2 µM; active compounds read high.
Text: NIH Chemical Genomics Center [NCGC]
NIH Molecular Libraries Probe Centers Network [MLPCN]
Assay Submitter (PI): Marvin Gershengorn
This project aims to identify small drug-like molecules that activate (agonists) the thyrotropin releasing hormone (TRH) receptor (TRHR) or enhance its TRH-stimulated activity (allosteric enhancers). TRHR, a drug-accessible cell surface receptor expressed in specific brain regions, and its ligand TRH have been implicated in several central nervous system disorders, including depression and anxiety. Small molecule TRHR agonists or allosteric enhancers that are metabolically stable and able to cross the blood-brain barrier might serve as probes to elucidate the roles of brain TRH receptors in animal models, and might be valuable as lead compounds for the development of drugs to treat patients with central nervous system disorders.
Upon TRHR-Gq activation in TRHR cells, intracellular calcium is released from stores in the endoplasmic reticulum. […] This validation screen measures compound-induced activation of calcium release.
For the HTS assay freshly prepared cells are plated at a density of 2000/well in 3 ul of complete DMEM medium containing 10% serum in 1536-well plates and cultured over night at 37 C in a humidified incubator with 5% CO2. The next day, 2 ul of a no wash calcium dye (ABD Bioquest) was added to the cells and plates were incubated at room temperature for 1 hour. For the assay, assay plates were loaded into the FDSS kinetic plate reader. A 10 cycle (1 second/cycle) baseline measurement is taken and then the FDSS online 1536 pintool delivers 23 nl of compound library (as well as TRH controls) to the plate. The plate is measured for kinetically at 1 cycle/sec for 180 seconds and is considered to be the agonist portion of the assay (eg, compounds which activate a positive calcium response during this portion are flagged as potential agonists). Following the 180 second read, 1 ul of either an EC20 (positive modulation assay) is delivered by an onboard pipette head. Measurements are taken kinetically for an additional 180 seconds.
TRHR FDSS Screening Protocol
1. Reagent, 3 uL 2000 cells/well 1536 TC treated Black plate in media containing 10% FCS
2. Time, 18 hours, 33.5C 5% CO2 (cells grown at 37C)
3. Reagent, 2 uL ABD fluo-8 Ca dye
4. Time, 30 min-1.5hrs hours, Room temp (6 plates/batch)
5. Detector, EX 480/EM 530C, FDSS 10 cycles baseline (1sec/cycle)
6. Compound, 23 nL of stock solution from library
7. Detector, EX 480/EM 530C, FDSS 230 cycles (1sec/cycle) Agonist mode
8. Compound, 1 ul EC20 of TRH made up in HEPES HBSS, 10 nM final
9. Detector, EX 480/EM 530C, FDSS 100 cycles (1sec/cycle) Potentiator mode

Chain of Thyrotropin-releasing hormone receptor (Homo sapiens) (P34981 whole entry, looked up): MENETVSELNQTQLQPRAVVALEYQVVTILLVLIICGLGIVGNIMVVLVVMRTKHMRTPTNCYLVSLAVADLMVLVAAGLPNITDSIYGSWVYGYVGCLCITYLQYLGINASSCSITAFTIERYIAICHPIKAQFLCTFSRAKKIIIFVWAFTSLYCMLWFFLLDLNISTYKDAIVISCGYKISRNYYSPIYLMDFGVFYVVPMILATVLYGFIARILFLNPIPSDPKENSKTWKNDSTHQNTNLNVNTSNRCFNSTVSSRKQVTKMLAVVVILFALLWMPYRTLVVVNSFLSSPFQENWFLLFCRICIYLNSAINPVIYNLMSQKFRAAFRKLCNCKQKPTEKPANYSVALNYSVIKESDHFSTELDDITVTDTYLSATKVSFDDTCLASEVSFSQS

| SMILES | activation [%] |
| --- | --- |
| COc1cc(-c2ccc(=O)[nH]n2)ccc1OC(F)F | -0.438 |
| Oc1ccc(O)cc1 | 0.688 |
| O=C1CCC(c2ccc(-n3ccnc3)cc2)=NN1 | 0.188 |
| Nc1cc(Cl)c(NC2=NCCN2)c(Cl)c1 | 1.12 |
| N[C@@H](Cc1cnc[nH]1)C(=O)O | 0.0625 |
| O=C(O)c1cc2cc(Cc3cccnc3)ccc2o1 | 1.38 |
| CC(C)COC(=O)OCN1C(=O)CN(CCN2CC(=O)N(COC(=O)OCC(C)C)C(=O)C2)CC1=O | 0.75 |
| CC(C)NC[C@@H](O)COc1cccc2ccccc12 | 1.94 |
| CCC(NC(C)C)C(O)c1ccc(O)c(O)c1 (stereo not given) | 0.625 |
| COc1cc(NS(C)(=O)=O)ccc1Nc1c2ccccc2nc2ccccc12 | -3.12 |
| CC1(C)CCC(NC(=O)[C@@H](N)CCC(=O)O)CC1 | 0.125 |
| CC(CCc1ccccc1)NCC(O)c1ccc(O)c(C(N)=O)c1 (stereo not given) | 0.875 |
| CNCCC=C1c2ccccc2CCc2ccccc21 | 0.625 |
| C[C@]12CC[C@@H]3c4ccc(O)cc4CC[C@H]3[C@@H]1CC[C@@H]2O | 4.75 |
| N[C@H](CO)C(=O)O | 0.688 |
| C1CCc2nnnn2CC1 | -0.375 |
| CN1C2CCC1CC(OC(=O)c1c[nH]c3ccccc13)C2 (stereo not given) | 0.812 |
| C[C@@H]1C(=O)NC2=Nc3cccc(Cl)c3CN21 | 1.06 |
| C[N+]1(CCCCC[N+]2(C)CCCC2)CCCC1 | 0.75 |
| COC(=O)[C@H]1[C@H]2C[C@H]3c4[nH]c5ccccc5c4CCN3C[C@H]2CC[C@@H]1O | 1.44 |
